{"source": "PubChem BioAssay AID492948", "about": "(National Center for Advancing Translational Sciences (NCATS), 2010)", "note": "Inconclusive results are not listed. Unmarked numbers belong to inactive results. Calls of active or inactive are those of the source. The call rests on the fitted dose curve; in most records, active means well fitted activation curve with a large enough effect; inconclusive means small, poorly fitted or top-dose-only effect; inactive means no such curve, though single readings can be large or run the other way. Potency means the concentration at half of the fitted maximal effect."}
{"test": "qHTS Assay for Agonists of the Relaxin Receptor RXFP1: V1B Hit Validation;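 further: counter-screen in HEK293 cells expressing V1B rather than RXFP1 for selectivity; nearly all actives have a fitted effect of over 65% in size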;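 on activation: cAMP accumulation with PDE4 inhibitor Ro 20-1724 present during compound exposure; 0% = buffer alone basal and 100% = 29 nM porcine relaxin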", "settings": "HEK293 V1B cells, cAMP TR-FRET, 30 min; series mostly up to 115 µM; activation: at the top concentration", "description": "NIH Chemical Genomics Center [NCGC]\nNIH Molecular Libraries Probe Production Centers Network [MLPCN]\nAssay Submitter (PI): Alexander Agoulnik\nThe relaxin hormone is involved in the variety of biological functions in normal tissues and diseases. The role of relaxin is well-established in female reproduction and parturition, mammary gland and endometrial development, maintenance of myometrial quiescence during pregnancy. Relaxin signaling through its G protein-coupled receptor (GPCR) RXFP1 results in ECM remodeling through regulation of collagen deposition, cell invasiveness, proliferation and overall tissue homeostasis. […] Recombinant human relaxin (rhRlx) is currently being tested in clinical trials as a protective agent in congestive heart failure, in treating severe preeclampsia, and as an anti-fibrotic agent in systemic sclerosis.\nUpon relaxin binding RXFP1 activation leads to the activation of adenylate cyclase (AC) via Gs. cAMP will activate PKA, which phosphorylates many signaling proteins. Thus, detection of cAMP increase is an easy and reliable indication of relaxin receptor activation. To screen for agonists of the relaxin receptor, a HEK293T cell line stably transfected with RXFP1 was used. RXFP1 activation was assayed by changes in cAMP levels as detected with a time-resolved fluorescence energy transfer (TR-FRET) cAMP detection kit.\nThis assay measures activation of a cell expressing […], another GPCR targeted by relaxin, to determine the selectivity of compounds for RXFP1.\nNCGC Assay Protocol Summary:\nThis is a cell-based assay for cAMP second messenger response to screen for agonists of the RXFP2 receptor. The assay was conducted in the presence of a PDE4 inhibitor (Ro 20174). The cells were lysed and the cAMP levels were measured with a TR-FRET cAMP kit. Presence of cAMP in the cell lysate disrupts binding between the cryptate-labeled anti-cAMP and d2-labeled cAMP pair, leading to a decrease in the TR-FRET signal. Data were normalized to the controls for basal activity (buffer only) and 100% activity (29 nM porcine relaxin). The EC50 values were determined from concentration-response data modeled with the standard Hill equation\n1536-well assay protocol for the HEK293 V1B cAMP assay:\n(1) Add 3 ul HEK293 RXFP2 cell culture. 2000 cells/well in DMEM/F12, 10% FBS, 1x Pen/Strep (dispensed offline with MultiDrop Combi).\n(3) Add 23 nl compounds in DMSO solution. Final concentration was 0.5 - 58 uM.\n(4) Incubate 30 min at 37C, 5% CO2.\n(5) Add 1 ul cAMP-d2 in lysis buffer (HTRF cAMP HiRange kit, CisBio).\n(6) Add 1 ul anti-cAMP antibody-cryptate in lysis buffer (HTRF cAMP HiRange kit, CisBio).\n(7) Incubate 30 min at room temperature.\n(6) Detect the assay plate in a ViewLux plate reader (PerkinElmer) with Ex=320 nm, Em1=615 nm and Em2=665 nm.\nKeywords: relaxin, RXFP1, RXFP2, G-protein coupled receptor, cAMP, agonist, high throughput screening, MLSMR, MLSCN, NIH Roadmap, qHTS and NCGC", "units": {"activation": "%"}}
{"smiles": "O=c1[nH]c(O)c(N=Nc2ccc([N+](=O)[O-])cc2)c(=O)[nH]1", "Potency": "17.3 µM (active)"}
{"smiles": "Cn1c(O)c(N=Nc2cccc(S(=O)(=O)N3CCOCC3)c2)c(=O)n(C)c1=O", "Potency": "13.8 µM (active)"}
{"smiles": "CCNC(=O)[C@H]1O[C@@H](n2cnc3c(N)ncnc32)[C@H](O)[C@@H]1O", "Potency": "1.94 µM (active)"}
{"smiles": "O=C1OCc2cc(N=Nc3c(O)[nH]c(=O)[nH]c3=O)ccc21", "Potency": "15.4 µM (active)"}
{"smiles": "CCC(Oc1cc(Cl)ccc1Cl)C(=O)N1CCC2(CC1)OCCO2", "note": "(configuration not stated)", "activation": 1.95}
{"smiles": "O=C(O)c1sc2cc(Cl)ccc2c1Cl", "Potency": "19.4 µM (active)"}
{"smiles": "Nc1ncc2[nH]cnc2n1", "Potency": "24.5 µM (active)"}
